Measured values from PubChem BioAssay (NCI).
About 79,000 compounds went through this panel and 15% of them were active in at least one assay; those are over-represented in the sample as a whole. A number with no mark means an inactive call. Activity calls are given as the source filed them. Rule as the data show it: active = growth inhibition above about 70%; inactive = the rest.

Key:
[1] = NCI Yeast Anticancer Drug Screen. Data for the rad50 strain (AID 155);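 also: 0% = growth of vehicle-only cultures of the same strain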; settings: S. cerevisiae rad50 strain growth inhibition, hits give high values
Procedure, shortened: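 A DNA repair-deficient yeast mutant serves as the test organism; compound-induced growth inhibition is calculated against vehicle-treated cells.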

[2] = NCI Yeast Anticancer Drug Screen. Data for the mec2-1 strain (AID 157); settings: S. cerevisiae mec2-1 strain, hits give high values
Procedure, shortened: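 Growth inhibition is read against vehicle-treated controls after compound exposure of the mec2-1 yeast strain, which is defective in DNA damage repair or cell cycle control.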

[3] = NCI Yeast Anticancer Drug Screen. Data for the sgs1 mgt1 strain (AID 161);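 also: 0% = growth of cultures given vehicle only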; settings: S. cerevisiae sgs1 mgt1 strain, hits give high values
Procedure, shortened: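 Percent growth inhibition was derived by comparing compound-exposed mutant yeast with vehicle-exposed cultures. The strain carries alterations in DNA damage repair.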

[4] = NCI Yeast Anticancer Drug Screen. Data for the cln2 rad14 strain (AID 165);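 also: 0% = growth equal to vehicle treated cultures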; settings: S. cerevisiae cln2 rad14 strain, hits give high values
Procedure, shortened: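 Growth inhibition, relative to vehicle-treated controls, is the read-out. The test organism is a yeast strain with defined genetic alterations, cln2 rad14.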

[5] = NCI Yeast Anticancer Drug Screen. Data for the bub3 strain (AID 167); settings: S. cerevisiae bub3 mutant strain, hits give high values
Procedure, shortened: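 Inhibition values come from growth of compound-treated mutant yeast normalised to vehicle-treated controls.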

[6] = NCI Yeast Anticancer Drug Screen. Data for the mlh1 rad18 strain (AID 175); settings: S. cerevisiae mlh1 rad18 strain growth inhibition, hits give high values
Procedure, shortened: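 Cells of a genetically altered yeast strain, deficient in DNA damage repair, were treated with compound. Their growth was then compared with that of vehicle-treated cultures to give inhibition.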

[7] = at 5.0 µM (retest, dose inferred, filed as 0.5)
[8] = at 50.0 µM (retest, dose inferred, filed as 5.0)

Row | Structure (SMILES) | growth inhibition [1, 7] | growth inhibition [1, 8] | growth inhibition ([1]; at 50.0 µM) | growth inhibition [2, 7] [%] | growth inhibition [2, 8] | growth inhibition ([2]; at 50.0 µM) | growth inhibition [3, 7] | growth inhibition [3, 8] | growth inhibition ([3]; at 50.0 µM) | growth inhibition [4, 7] [%] | growth inhibition [4, 8] | growth inhibition ([4]; at 50.0 µM) | growth inhibition [5, 7] | growth inhibition [5, 8] | growth inhibition ([5]; at 50.0 µM) | growth inhibition [6, 7] | growth inhibition [6, 8] | growth inhibition ([6]; at 50.0 µM)
1 | N#C/C(=C1C=C/C(=N/O)C=C/1Cl)c1ccccc1 | -3% | -7% | 21.7% | -7 | 4% | 24.3% | 4% | 36% | 51.9% | -15 | 6% | 69.5% | 5% | 18% | 28.1% | -11% | 10% | 26.4%
2 | N#CC=Cc1ccc([N+](=O)[O-])s1 (mixture of isomers) | 41% | 99% (active) | 89.8% (active) | 39 | 98% (active) | 90.8% (active) | 59% | 99% (active) | 90.8% (active) | 32 | 99% (active) | 90.8% (active) | 70% (active) | 99% (active) | 88.5% (active) | 50% | 98% (active) | 91.1% (active)
3 | CCc1c(-c2ccccc2)c(CN2CCCCC2)c2ccccn12 | 6% | 3% | -1.4% | 13 | 13% | -4.85% | 0% | 37% | 88.2% (active) | -6 | 26% | -20% | -4% | 26% | -5.5% | -12% | 5% | 21.9%
4 | COc1cc(N=Nc2ccccc2)cc(/C=N/NC(N)=S)c1O | -2% | 46% | 73.8% (active) | 3 | 59% | 67.2% | 9% | 85% (active) | 88.8% (active) | -9 | 37% | 78.8% (active) | 1% | 61% | 58.3% | 4% | 73% (active) | 90.8% (active)
5 | C[N+](C)(CCCCCCOc1c(Br)cc(Br)cc1Br)Cc1ccc(Br)o1 | 71% (active) | 99% (active) | 99.5% (active) | 38 | 100% (active) | 99.8% (active) | 84% (active) | 100% (active) | 99.8% (active) | 40 | 99% (active) | 99.2% (active) | 61% | 99% (active) | 99.8% (active) | 83% (active) | 99% (active) | 99.7% (active)
6 | O=S(=O)(Sc1ccccc1)c1ccccc1 | 13% | 98% (active) | 79% (active) | 11 | 99% (active) | 99.1% (active) | 16% | 99% (active) | 99.3% (active) | 5 | 99% (active) | 97% (active) | 16% | 99% (active) | 97.3% (active) | 20% | 99% (active) | 99% (active)
7 | O=C(OCCN=c1c2ccccc2ccc2ccccc12)c1ccccc1 | 0% | 97% (active) | 42% | -14 | 94% (active) | 31.4% | -43% | 83% (active) | 65.3% | 22 | 36% | 29.8% | 2% | 98% (active) | 71% (active) | -19% | 98% (active) | 15.7%
8 | CN(C(=O)c1ccccc1)C1(COC(=O)c2ccccc2)CCCCC1 | -6% | 3% | 16.1% | -28 | -9% | -5.95% | -25% | -11% | -2.75% | 1 | 1% | 21.3% | 21% | 28% | 65.7% | 16% | 6% | 9.9%
9 | COC(=O)C1=C(C)NC(c2ccc(OC)cc2OC)C(C(=O)OC)=C1C (stereo not given) | 4% | 21% | 68.7% | 3 | 11% | 25.6% | 1% | 14% | 76.8% (active) | -3 | 4% | 25.6% | 1% | 16% | 49.7% | -1% | 24% | 58%
10 | O=P1(Cc2ccccc2)c2ccccc2-c2ccccc21 | -21% | 99% (active) | 85.6% (active) | -17 | 99% (active) | 91.1% (active) | -24% | 97% (active) | 88.9% (active) | -18 | 96% (active) | 89.4% (active) | -33% | 99% (active) | 88.7% (active) | 4% | 99% (active) | 84.3% (active)
11 | C1=CC2OC1c1cc3ccccc3cc12 | 13% | 92% (active) | 87.5% (active) | 11 | 98% (active) | 96.5% (active) | 10% | 98% (active) | 89.9% (active) | 23 | 98% (active) | 95.6% (active) | 6% | 97% (active) | 95% (active) | 34% | 97% (active) | 95.2% (active)
12 | CCOCCNCc1ccc(Cl)c(Cl)c1 | -145% | -89% | 4.05% | -47 | -51% | 0.1% | -60% | -90% | 2.7% | -51 | -53% | 21.1% | -67% | -50% | -5.85% | -144% | -85% | -7.9%
13 | c1ccc(-c2cc(-c3cc(-c4ccccn4)[nH]n3)n[nH]2)nc1 | 5% | 4% | 17.2% | 0 | -11% | 0.75% | 0% | 18% | 23.5% | -1 | -16% | 9.05% | 4% | 7% | 3.4% | -5% | 4% | 19.6%
14 | Nc1cc(S(=O)(=O)O)cc2cc(S(=O)(=O)O)c(N=Nc3ccccc3)c(O)c12 | 0% | -1% | 99.3% (active) | -2 | 5% | 99.2% (active) | 0% | 0% | 99.3% (active) | 12 | 3% | 96.5% (active) | -36% | 10% | 99% (active) | 0% | 1% | 98.7% (active)
15 | Cc1cn(C2OC(CO)C(O)C(O)C2N)c(=O)[nH]c1=O (stereo not given) | 0% | -2% | 86.5% (active) | 3 | 10% | 70.3% (active) | 1% | 8% | 56.5% | -4 | 0% | 61.6% | -8% | -13% | 93.9% (active) | -4% | -3% | 92.5% (active)
16 | CCCC/C=C\CCCCCCCCCC1=C(O)C(=O)C=C(OC)C1=O | 65% | 83% (active) | 60.9% | 64 | 89% (active) | 69.6% | 74% (active) | 91% (active) | 65.3% | 40 | 62% | 42.5% | 77% (active) | 86% (active) | 63% | 71% (active) | 87% (active) | 57.7%
17 | NC(=S)SCCC(=O)O | -2% | 4% | -31.1% | -6 | -21% | -41.5% | -10% | -14% | -3.95% | -3 | -4% | 40.1% | -11% | -19% | -21.9% | -16% | -4% | 2.85%
18 | Oc1ccc[nH]c1=S | 19% | 18% | 18.4% | 6 | 12% | 12.2% | 3% | -34% | 85.2% (active) | 8 | -4% | -8.7% | 13% | -2% | 74.5% (active) | 23% | 12% | 90.9% (active)
19 | Oc1ccc(/C=N/NC(=S)NC2CC3CC2C2C=CCC32)c(O)c1 (stereo not given) | 46% | 96% (active) | 87.8% (active) | 33 | 97% (active) | 90.8% (active) | 49% | 98% (active) | 92.5% (active) | 26 | 98% (active) | 89.3% (active) | 28% | 52% | 90.3% (active) | 65% | 96% (active) | 90% (active)
20 | Nc1ccc2c(SCC(=O)Nc3ccccc3-c3ccccc3NC(=O)CSc3c4ccccc4nc4cc(N)ccc34)c3ccccc3nc2c1 | 25% | 97% (active) | 90% (active) | 24 | 98% (active) | 92.5% (active) | 33% | 97% (active) | 91.2% (active) | 17 | 97% (active) | 78.8% (active) | 27% | 97% (active) | 90.5% (active) | 11% | 96% (active) | 87.5% (active)
